Test results as given in PubChem BioAssay AID1529 (NMMLSC, 2009).
The campaign covered roughly 290,000 compounds. About 4,200 (1.4%) were called active.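 How the source made its calls: active means binding response more than 3 SD above or below the average of its plate-row segment, actives on both sides; inconclusive means wells at one plate position flagged as instrument error; inactive means the rest.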 The sample as a whole holds a higher share of actives than the screen did.

Target: Mitogen-activated protein kinase kinase kinase 3 (Homo sapiens) (UniProt Q99759)
Sequence (Q99759 whole entry, looked up): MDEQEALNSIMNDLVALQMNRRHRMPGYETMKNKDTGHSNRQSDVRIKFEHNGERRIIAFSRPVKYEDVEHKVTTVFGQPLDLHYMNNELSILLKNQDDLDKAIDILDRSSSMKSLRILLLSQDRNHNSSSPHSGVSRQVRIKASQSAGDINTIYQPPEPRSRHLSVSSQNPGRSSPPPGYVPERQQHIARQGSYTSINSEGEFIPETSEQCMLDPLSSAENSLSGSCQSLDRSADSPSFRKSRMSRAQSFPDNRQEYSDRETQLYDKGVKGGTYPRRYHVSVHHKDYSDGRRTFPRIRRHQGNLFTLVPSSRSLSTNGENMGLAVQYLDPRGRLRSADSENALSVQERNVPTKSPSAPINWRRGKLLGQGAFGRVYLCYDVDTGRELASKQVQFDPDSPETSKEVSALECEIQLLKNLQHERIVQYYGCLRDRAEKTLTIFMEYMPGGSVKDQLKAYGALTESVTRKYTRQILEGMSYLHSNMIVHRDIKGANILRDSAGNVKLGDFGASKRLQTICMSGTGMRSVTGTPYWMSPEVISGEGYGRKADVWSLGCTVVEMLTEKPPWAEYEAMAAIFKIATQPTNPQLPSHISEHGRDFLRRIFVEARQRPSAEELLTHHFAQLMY
Assay: compounds raising or lowering MEK5 association with MEKK3 PB1 – biochemical, wildtype MEKK3, multiplex bead flow cytometry, Alexa488-MEK5, primary screen (AID 1529);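 further: Alexa488 bead fluorescence after subtracting the streptavidin-only scavenger bead signal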
Settings: bead-based flow cytometry, Alexa488-MEK5 binding to MEKK3; at 10 µM; actives lie on both sides

Row | SMILES | binding response (% of control)
1 | Fc1ccc(N2CCN(Cc3ccc4c(c3)OCO4)CC2)cc1 | 98% (inactive)
2 | COc1cccc(OC)c1C(=O)NC(=S)N1C[C@H]2C[C@H](C1)c1cccc(=O)n1C2 | 103% (inactive)
3 | Cc1ccc(CN2CCCC(C(=O)c3ccc4c(c3)OCO4)C2)cc1C (stereo not given) | 49% [inhibitor] (active)
4 | CC[C@H]1CC2CN3CCc4c([nH]c5ccccc45)C(C(=O)OC)(C2)C13 (stereo not given in full) | 99% (inactive)
5 | O=C(Cc1ccccc1[N+](=O)[O-])N1CCN(Cc2ccc3c(c2)OCO3)CC1 | 46% [inhibitor] (active)
6 | COc1ccc2[nH]c3c(c2c1)CCN[C@H]3C | 105% (inactive)
7 | COc1ccc2c(c1)[C@]13CCCCC1C(C2)N(C)CC3 (stereo not given in full) | 100% (inactive)
8 | COc1ccc(C(=O)C2CCCN(Cc3ccc(C)s3)C2)cc1OC (stereo not given) | 103% (inactive)
9 | COC(=O)C1=C(c2cc3ccccc3s2)C[C@@H]2CC[C@H]1N2C(=O)NCc1cccc2ccccc12 | 105% (inactive)
10 | COC(=O)C1=C(c2cc3ccccc3o2)C[C@@H]2CC[C@H]1N2C(=O)NC1CCCCC1 | 103% (inactive)
11 | O=C(CCNS(=O)(=O)c1ccccc1)Nc1ccc(Cl)cc1C(=O)c1ccccc1 | 107% (inactive)
12 | Cc1cc(=O)oc2c(C)c(OCC(=O)N3CCN(Cc4ccc5c(c4)OCO5)CC3)ccc12 | 106% (inactive)
13 | COc1cccc(C(=O)N2C[C@H]3C[C@@H](C2)c2cccc(=O)n2C3)c1 | 98% (inactive)
14 | COc1ccc(-c2nn(CCC#N)cc2C(=O)Nc2ccc(C(C)=O)cc2)cc1 | 111% (inactive)
15 | O=C1NC(=O)C(CCc2ccccn2)(Cc2cccc(Cl)c2Cl)C(=O)N1c1ccc(Br)cc1 (stereo not given) | 89% (inactive)
16 | NCC(O)c1ccc(O)cc1 (stereo not given) | 74% [inhibitor] (active)
17 | Cc1ccc(N2C(=O)NC(=O)C(CCc3ccncc3)(Cc3cccc(Cl)c3Cl)C2=O)cc1 (stereo not given) | 138% (active)
18 | CCCn1c(C(=O)c2ccccc2OC)nc2ccccc21 | 98% (inactive)
19 | COC(=O)C1=C(c2cc3ccccc3s2)C[C@@H]2CC[C@H]1N2C(=O)NC(C)C | 108% (inactive)
20 | CN1CCN(C(=S)SCC(=O)Nc2ccc(Cl)cc2C(=O)c2ccccc2)CC1 | 108% (inactive)
21 | CNCC(O)c1cc(F)c(OCc2ccccc2)c(OCc2ccccc2)c1F (stereo not given) | 103% (inactive)
22 | COC(=O)C1=C(c2cc3ccccc3s2)C[C@@H]2CC[C@H]1N2C(=O)NCCO | 107% (inactive)
23 | CN(C)CC1Oc2ccccc2OC1(O)c1ccccc1 (stereo not given) | 106% (inactive)
24 | CN(C)C(=O)Oc1ccc2c(c1)O/C(=C\c1ccccc1)C2=O | 102% (inactive)
25 | O=C(COC(=O)c1ccccc1)Nc1ccc(Cl)cc1C(=O)c1ccccc1 | 131% (active)
26 | COc1ccc2c(c1O)-c1cccc3c1[C@@H](C2)N(C)CC3 | 95% (inactive)
27 | COC(=O)C1=C(c2ccccc2)C[C@@H]2CC[C@H]1N2C(=O)N1CCCCC1 | 102% (inactive)
28 | CN(C)CC1CCCCC1OC(=O)c1ccc(Cl)c(Cl)c1 (stereo not given) | 135% (active)
29 | CCOc1ccc(CN(CCCl)CCCl)cc1C(=O)OC | 111% (inactive)
30 | Cc1ccsc1C(=O)C1CCCN(Cc2ccc(O)cc2)C1 (stereo not given) | 96% (inactive)
